Assay outcomes (PubChem BioAssay)
SKKanGAS inh – inhibitors of SKKanGAS S. pyogenes growth in kanamycin (SK-promoter or general growth effect). BacTiter-Glo, 6 h. inhibition, % at 7.5 µM. 1.3% of 300,000 active;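 active means mean replicate score, as percent of positive control median, at least 50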;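 further: strain carries kanamycin resistance gene driven by streptokinase promoter and grows in 40 µg/ml kanamycin; loss of luminescence reflects streptokinase promoter inhibition or plain growth inhibition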
ATG4B inh – inhibitors of human ATG4B cysteine protease; Q9Y4P1; ATG4B cleavage of LC3-PLA2, NBD-HPC fluorescence, 1 h; inhibition, % at 8.33 µM; 0.51% of 340,000 active; AID 504462; in the data active means inhibition above about 40%
Target sequence (Q9Y4P1 whole entry, looked up): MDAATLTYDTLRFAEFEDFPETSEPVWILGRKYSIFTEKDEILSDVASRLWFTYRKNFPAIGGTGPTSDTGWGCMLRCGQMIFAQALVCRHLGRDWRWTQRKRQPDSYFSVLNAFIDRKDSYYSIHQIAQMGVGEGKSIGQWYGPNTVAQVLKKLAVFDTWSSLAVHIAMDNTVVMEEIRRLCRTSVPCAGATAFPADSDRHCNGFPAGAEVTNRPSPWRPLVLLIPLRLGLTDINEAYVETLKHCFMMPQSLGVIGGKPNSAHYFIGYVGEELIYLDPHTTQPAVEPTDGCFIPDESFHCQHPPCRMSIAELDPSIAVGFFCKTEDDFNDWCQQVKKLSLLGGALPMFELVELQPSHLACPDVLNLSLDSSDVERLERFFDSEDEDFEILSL
PfHsp90 set2 – reduces growth (ATP signal) of yeast expressing P. falciparum Hsp90. S. cerevisiae expressing PfHsp90, BacTiter-Glo ATP, 48 h; yeast lacking PDR1 and PDR3 efflux regulators. inhibition, % at 9.4 µM. 0.32% of 310,000 active;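 active means every replicate shows inhibition above about 80%, whatever the replicate mean, limit read from the data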
tim23-1 inh – inhibits growth of tim23-1 mutant yeast; S. cerevisiae tim23-1 growth, BacTiter-Glo luminescence, 24 h; inhibition, % at 20 µM; 1.3% of 330,000 active;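 active means growth inhibition of the mutant yeast at or above 50%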;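 further: temperature-sensitive mutant grown at 25 °C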
tim10-1 inh – inhibits growth of tim10-1 mutant yeast | inhibition, % at 20 µM | S. cerevisiae tim10-1 ts strain growth, BacTiter-Glo, 24 h | 2.2% of 330,000 active;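 active means inhibition of at least 40%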;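 further: mutant grown at 25 °C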
TIM10 inh – inhibits growth of TIM10 yeast strain; inhibition, % at 10 µM; 1.4% of 330,000 active; S. cerevisiae TIM10 strain growth, BacTiter-Glo luminescence, 24 h;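 active means inhibition of 40% or more at the single tested concentration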;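 further: wild-type TIM10 isogenic control strain grown at permissive 25 °C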
tim23-1 conf – tim23-1 yeast growth inhibition, confirmed. 83% of 4,400 active. S. cerevisiae tim23-1 growth, BacTiter-Glo luminescence, 24 h. inhibition, % at 20 µM. shares compounds with tim23-1 inh;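 active means inhibition above about 39% in either of two replicate wells at 20 µM, limit read from the data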;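 further: temperature-sensitive tim23-1 mutant grown at 25 °C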
Numbers stand for hits; n = inactive; x = not tested or not shown. In the library only some 4.7% were active in any assay of this set; here they are far more common.

SMILES	SKKanGAS inh	ATG4B inh	PfHsp90 set2	tim23-1 inh	tim10-1 inh	TIM10 inh	tim23-1 conf
COc1nn(-c2ccccc2)c(=O)c(Cl)c1Cl	n	n	n	51	n	n	n
O=S(=O)(O)c1cccc2c(N=Nc3ccc(O)c4ncccc34)cccc12	n	n	n	x	x	x	x
CC(C)(C)NC(=O)CSc1nc(-c2ccc(F)cc2)cs1	n	n	n	77	n	n	n
O=C(Cc1cccc(NC(=O)C2CCCN(C(=O)C3CC3)C2)c1)Nc1ccc(C(=O)N2CCOCC2)cc1 (stereo unspecified)	x	n	n	x	x	x	x
CCc1nc(SCc2ccccn2)c2c(=O)n(C)c(=O)n(C)c2n1	n	n	n	55.5	n	n	49.9
CCc1nc2ccc(C(=O)N3CCN(c4ccccc4)CC3)cc2nc1CC	n	n	n	n	n	n	x
O=C(Nc1ccc(-c2nc3ccccc3[nH]2)cc1)C1CCCO1 (stereo unspecified)	n	n	n	52.9	n	n	40.8
Oc1ccc(Br)cc1C=Nc1ccc2c3c(cccc13)CC2	n	n	n	64	n	n	60
COc1ccc(C(C(=O)NCc2ccc(F)cc2)N(Cc2cccnc2)C(=O)c2snc(C(N)=O)c2N)cc1 (stereo unspecified)	n	n	n	n	n	n	x
NNC(=O)c1c(O)c2cccc3c2n(c1=O)CCC3	n	n	n	53	n	n	n
COc1ccc(C2=NN(c3ccc(C(=O)O)cc3)C(c3ccc(OC)c(OC)c3)C2)cc1 (stereo unspecified)	n	n	n	n	n	n	x
O=C(Nc1ccc(N2CCCC2)cc1)c1cccc(-c2cc3ccccc3oc2=O)c1	n	n	n	n	n	n	x
CN1CCN(/N=C/c2ccc(-c3ccccc3)cc2)CC1	n	n	n	n	n	n	x
O=C(Nc1ccc(Nc2ccccc2)cc1)c1ccccc1F	n	n	n	64	n	n	61
O=C(COC(=O)c1ccc(O)cc1)c1ccc2c(c1)OCCO2	x	n	x	59.8	n	n	n
Cc1ccc2c(c1)COc1c3ccc(C(=O)NC(C)C)cc3nn1-2	n	n	n	51	n	n	48
CCOC(=O)/C(=C/c1ccc(OC(=O)c2ccncc2)cc1)C(C)=O	x	n	n	53	n	n	70
Cc1cc(Cl)ccc1OCC(=O)OCC(=O)NC1CCS(=O)(=O)C1 (stereo unspecified)	x	n	n	n	n	n	x
COc1ccc(NC(=O)c2cccs2)cn1	n	n	n	52	n	n	48
Cc1occc1C(=O)Nc1sccc1C(N)=O	n	n	n	n	n	n	x
O=C1c2ccccc2NC(c2ccc(-c3ccccc3F)o2)N1O (stereo unspecified)	x	n	x	n	n	n	x
CC(=O)Nc1ccc(Nc2cc(C)c3ccccc3n2)cc1	n	n	n	n	n	n	x
Fc1cccc(NC(=S)NNc2ccccc2)c1	n	n	n	59.5	n	n	n
CC1(C)CN(c2ccc(CC#N)cc2)C1=O	n	n	n	n	n	n	x
N#C/C(=C\c1ccc(OCc2ccccc2)cc1)C(N)=O	n	n	n	63	n	n	52
SMILES	SKKanGAS inh	ATG4B inh	PfHsp90 set2	tim23-1 inh	tim10-1 inh	TIM10 inh	tim23-1 conf
Cc1c(NC(=O)c2nn3c(C(F)(F)F)cc(-c4ccccc4)nc3c2Br)c(=O)n(-c2ccccc2)n1C	n	n	n	n	n	n	x
O=C(CC(=O)c1ccccc1O)c1ccc(F)cc1	n	n	x	61	n	n	57
Nc1ccc2nc(-c3ccccc3)[nH]c2c1	n	n	n	n	n	n	x
O=C(CSc1cccc[n+]1[O-])c1cc(Cl)ccc1Cl	n	n	n	59.3	n	n	76.8
COc1cccc(-c2ccc3ncnc(NCc4cccs4)c3c2)c1	x	n	n	52	n	n	43
Cc1ccc(N/C=C/C(=O)c2cccs2)cc1	n	n	n	56	n	n	57
c1csc(CNc2ncnc3ccc(-c4ccc5c(c4)OCCO5)cc23)c1	x	n	n	57	n	n	45
CS(=O)(=O)Nc1ccc(C2=NN(C(=O)c3ccco3)C(c3ccco3)C2)cc1 (stereo unspecified)	n	n	n	n	n	n	x
COc1ccc(OCCCC(=O)Nc2ccc3c(c2)OCO3)cc1	n	n	x	n	n	n	x
CCCCC(=O)Nc1ccc(NC(=O)c2cccs2)cn1	n	n	n	51	n	n	43
C/C(=N\Nc1nc2ccccc2s1)c1cccs1	50	n	n	64	n	n	48
CCC(=O)N1CN(S(=O)(=O)c2ccc(C)cc2)CC1C (stereo unspecified)	n	n	n	n	n	n	x
NC(=S)NNc1cc(Cl)cc(Cl)c1	n	n	n	58	n	n	70
CCOC(=O)N1CCC(NC(=O)c2oc3c(C)c(C)ccc3c2C)CC1	n	n	n	60	n	n	58
CC(Oc1ccccc1)C(=O)N1CCC2(CC1)Oc1ccc(Cl)cc1C(=O)C21CC(c2ccccc2)=NO1 (stereo unspecified)	n	x	x	n	n	n	x
Cc1noc2ncnc(Oc3ccccc3Cl)c12	n	n	n	n	n	n	x
COCCn1c(SCC(=O)Nc2cccc(C)c2)nnc1C(C)C	n	n	n	50	n	n	n
CCCC(O)(c1ccc(Cl)cc1)C(CN1CCOCC1)c1ccc(Cl)cc1 (stereo unspecified)	n	n	n	57	n	n	n
O=S(=O)(Cc1ccc(Cl)cc1)Nc1ccc2c(c1)OCO2	n	n	n	59.2	n	n	48.6
COc1cccc(C2=NN(C(=O)c3ccco3)C(c3ccco3)C2)c1 (stereo unspecified)	n	n	n	52	n	n	41
CCOc1ccc(NC(=O)C2CCN(S(=O)(=O)c3c(C)noc3C)CC2)cc1	n	n	n	n	n	n	x
CC(=O)c1c(O)c(C)c(-c2ccccc2)n(-c2ccccc2)c1=O	n	n	n	56	n	n	43
COc1ccc2c(=O)c3c(=O)n(Cc4ccco4)c(-c4ccc(C)cc4)nc3oc2c1	n	n	n	57	n	n	46
NS(=O)(=O)c1ccc(N2N=C(c3ccccc3)CC2c2cccc(F)c2)cc1 (stereo unspecified)	n	n	n	x	x	x	x
CSc1nnc(C)c(/C=C/NOCc2ccc(Cl)cc2)n1	n	n	n	54	n	n	72
SMILES	SKKanGAS inh	ATG4B inh	PfHsp90 set2	tim23-1 inh	tim10-1 inh	TIM10 inh	tim23-1 conf
CCOC(=O)Nc1cccc(NC(=O)c2ccccc2F)c1	n	n	n	55	n	n	63
COc1ccccc1NC(=S)NCCSc1ccc(Cl)cc1	n	n	n	54.0	n	n	50.2
CC1CCCCC1NC(=O)C1CC=CCC1C(=O)O (stereo unspecified)	n	n	n	n	n	n	x
Cc1ccc(-c2nc3ccccc3o2)cc1NC(=S)NC(=O)c1cc2ccccc2o1	n	n	n	x	x	x	x
Cc1cc(Cl)ccc1OCC(=O)N1CCCN(C(=O)COc2ccc(Cl)cc2C)CC1	n	n	n	n	n	n	x
CC(C)C(=O)N1CCN(c2ccc(NC(=O)COc3ccccc3[N+](=O)[O-])cc2)CC1	n	n	n	n	n	n	x
CCOc1ccc(NS(=O)(=O)c2ccc(-c3cnc(C4CC4)o3)cc2)cc1	n	n	n	51	n	n	44
Cc1ccc(F)cc1NS(=O)(=O)c1ccc(Cl)s1	x	n	n	50.6	n	n	49.8
